Measurements published in the supplement of paper PMC6992640.
± gives the standard deviation of the averaged measurements.

Experiments:
Experiment in all cases: cell viability (% of vehicle); higher = less cytotoxic
Conditions in all cases: 10 µM; 72 h
HCI01 = system: HCI01 (cells of a triple-negative basal-like breast cancer xenograft)
HCI03 = system: HCI03 (cells of an ER-positive luminal breast cancer xenograft)
HCI09 = system: HCI09 (cells of a triple-negative luminal androgen receptor type breast cancer xenograft)
HCI11 = system: HCI11 (cells of an ER-positive luminal breast cancer xenograft)
HCI13 = system: HCI13 (cells of an ER-positive luminal breast cancer xenograft)
HCI16 = system: HCI16 (cells of a triple-negative basal-like breast cancer xenograft)
UCD52 = system: UCD52 (cells of a triple-negative basal-like breast cancer xenograft)
WHIM2 = system: WHIM2 (cells of a triple-negative basal-like breast cancer xenograft)
WHIM30 = system: WHIM30 (cells of a triple-negative basal-like breast cancer xenograft)
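Further: PDX cells carrying CMV promoter-driven luciferase, viability read as total photon flux per second by IVIS imaging following D-luciferin, vehicle control 0.1% DMSO.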

Row | SMILES | cell viability (HCI01) | cell viability (HCI03) | cell viability (HCI09) | cell viability (HCI11) | cell viability (HCI13) | cell viability (HCI16) | cell viability (UCD52) | cell viability (WHIM2) | cell viability (WHIM30)
1 | CCCC(=O)OCOC(=O)C1=C(C)NC(C)=C(C(=O)OC)C1c1cccc(Cl)c1Cl (configuration not stated) [Clevidipine Butyrate] | 106.5 ± 0.58 | 126 | 104 ± 19 | 112 | 105 ± 6.6 | 88.1 | 92.2 ± 1.5 | 100 ± 6.3 | 91 ± 2.4
2 | COC1C(O)CC(=O)OC(C)CC=CC=CC(OC2CCC(N(C)C)C(C)O2)C(C)CC(CC=O)C1OC1OC(C)C(OC2CC(C)(O)C(O)C(C)O2)C(N(C)C)C1O (configuration not stated) [Spiramycin] | 133 ± 7.7 | 125 | 110 ± 12 | 116 | 78.9 ± 20 | 138 | 94.4 ± 1.5 | 149 ± 30 | 123 ± 5.8
3 | CN1CCC(=C2c3ccccc3CCc3sccc32)CC1.O=C(O)CC(O)C(=O)O [Pizotifen Malate] | 100 ± 41 | 105 | 74.7 ± 3.8 | 97.9 | 167 ± 21 | 111 | 82.7 ± 2.5 | 68.9 ± 11 | 173.9 ± 0.85
4 | Cc1c(-c2ccccc2)oc2c(C(=O)OCCN3CCCCC3)cccc2c1=O.Cl [Flavoxate hydrochloride] | 87 ± 21 | 123 | 115.8 ± 0.74 | 90.9 | 128 ± 27 | 119 | 99.5 ± 2 | 88.5 ± 24 | 107 ± 9.2
5 | Cn1c(=O)c2c(ncn2CC(O)CO)n(C)c1=O (configuration not stated) [Dyphylline] | 98.4 ± 7.5 | 122 | 98 ± 15 | 114 | 117 ± 14 | 85.9 | 90.2 ± 3.7 | 104 ± 1.1 | 119 ± 24
6 | COC(=O)N(C)c1c(N)nc(-c2nn(Cc3ccccc3F)c3ncccc23)nc1N [Riociguat] | 122 ± 4.3 | 106 | 104 ± 5.6 | 114 | 94.87 ± 0.45 | 91.6 | 104 ± 2.9 | 97.2 ± 1.1 | 124 ± 14
7 | Cc1cc(C#N)cc(C)c1Oc1nc(Nc2ccc(C#N)cc2)nc(N)c1Br [Etravirine (TMC125)] | 107 ± 6.5 | 127 | 91.9 ± 4.6 | 93.4 | 86.559 ± 0.026 | 109 | 99.3 ± 18 | 92.3 ± 3.6 | 137.8 ± 0.96
8 | COCCCOc1ccnc(C[S+]([O-])c2nc3ccccc3[nH]2)c1C (configuration not stated) [Rabeprazole] | 156 ± 40 | 159 | 116 ± 3.5 | 123 | 152 ± 1.6 | 161 | 128 ± 27 | 131 ± 15 | 138 ± 8.2
9 | CC1Cc2ccccc2N1NC(=O)c1ccc(Cl)c(S(N)(=O)=O)c1 (configuration not stated) [Indapamide] | 98 ± 9.9 | 100 | 94.6 ± 4.7 | 88.8 | 110 ± 14 | 128 | 80.2 ± 1.6 | 107 ± 18 | 105 ± 3.4
10 | O=C(Oc1ccccc1C(=O)O)c1ccccc1O [Sasapyrine] | 113 ± 14 | 109 | 108 ± 17 | 104 | 74.4 ± 6.4 | 122 | 90.2 ± 1.2 | 123 ± 24 | 142 ± 7.2
11 | COc1cc(C)c(C=CC(C)=CC=CC(C)=CC(=O)O)c(C)c1C [Acitretin] | 113 ± 9.7 | 72.4 | 90.9 ± 14 | 86.5 | 83 ± 13 | 76.7 | 130 ± 8.7 | 90.5 ± 16 | 145 ± 42
12 | S=c1nc[nH]c2nc[nH]c12 [Mercaptopurine (6-MP)] | 108 ± 4.9 | 104 | 116 ± 6 | 81.6 | 92.3 ± 12 | 74.9 | 91.6 ± 4.2 | 99.3 ± 24 | 118 ± 32
13 | CNCC(O)c1ccc(O)c(O)c1.Cl (configuration not stated) [Epinephrine HCl] | 102 ± 3.8 | 112 | 91.6 ± 15 | 76.6 | 118 ± 17 | 119 | 118 ± 11 | 142 ± 3.3 | 100 ± 1.1
14 | COC(=O)Nc1nc2cc(C(=O)c3ccccc3)ccc2[nH]1 [Mebendazole] | 134 ± 45 | 110 | 119 ± 45 | 68.6 | 88.9 ± 15 | 177 | 103.3 ± 0.22 | 92.6 ± 18 | 110.3 ± 0.28
15 | OC(Cn1cncn1)(Cn1cncn1)c1ccc(F)cc1F [Fluconazole] | 71.5 ± 43 | 153 | 99.3 ± 22 | 94.2 | 112 ± 4.8 | 119 | 76.5 ± 8.7 | 99.2 ± 27 | 180 ± 2.3
16 | CCc1nc(N)nc(N)c1-c1ccc(Cl)cc1 [Pyrimethamine] | 111 ± 6.4 | 129 | 81.6 ± 8.9 | 121 | 105 ± 12 | 109 | 75.2 ± 2.4 | 119 ± 4.7 | 104 ± 1.9
17 | CN(C)CCc1c[nH]c2ccc(CS(=O)(=O)N3CCCC3)cc12.O=C(O)CC(O)C(=O)O [Almotriptan Malate] | 105 ± 5 | 132 | 103 ± 6 | 86.5 | 84.8 ± 7.8 | 144 | 87.7 ± 4.3 | 90.6 ± 0.17 | 134 ± 8
18 | Cn1c(=O)cc(N2CCCC(N)C2)n(Cc2ccccc2C#N)c1=O (configuration not stated) [Alogliptin (SYR-322)] | 118 ± 5.8 | 112 | 89.5 ± 8.9 | 112 | 115 ± 26 | 113 | 108.86 ± 0.059 | 114 ± 9.2 | 117 ± 6.7
19 | CC(=O)N[C@H](Cc1ccc2ccccc2c1)C(=O)N[C@H](Cc1ccc(Cl)cc1)C(=O)N[C@H](Cc1cccnc1)C(=O)N[C@@H](CO)C(=O)N[C@@H](Cc1ccc(O)cc1)C(=O)N[C@H](CCCNC(N)=O)C(=O)N[C@@H](CC(C)C)C(=O)N[C@@H](CCCNC(=N)N)C(=O)N1CCC[C@H]1C(=O)N[C@H](C)C(N)=O [Cetrorelix] | 111 ± 16 | 131 | 96.7 ± 19 | 102 | 190 ± 48 | 151 | 96.1 ± 7 | 122 ± 61 | 132 ± 7.8

Row | SMILES | cell viability (HCI01) | cell viability (HCI03) | cell viability (HCI09) | cell viability (HCI11) | cell viability (HCI13) | cell viability (HCI16) | cell viability (UCD52) | cell viability (WHIM2) | cell viability (WHIM30)
20 | Cl.O=C(c1ccc(OCCN2CCCCC2)cc1)c1c(-c2ccc(O)cc2)sc2cc(O)ccc12 [Raloxifene HCl] | 163 ± 35 | 71.2 | 33.7 ± 1.3 | 116 | 50.8 ± 3 | 182 | 80.5 ± 3.9 | 44 ± 7.1 | 156.6 ± 1.1
21 | COc1ccc(-n2nc(C(N)=O)c3c2C(=O)N(c2ccc(N4CCCCC4=O)cc2)CC3)cc1 [Apixaban] | 100.8 ± 0.64 | 113 | 93.5 ± 17 | 173 | 149 ± 8.9 | 82.4 | 90.7 ± 6.2 | 97.6 ± 8.3 | 85.2 ± 14
22 | Nc1nc(=O)c2ncn(COC(CO)CO)c2[nH]1 [Ganciclovir] | 63.1 ± 33 | 124 | 94.8 ± 2 | 97.9 | 112 ± 17 | 126 | 87.3 ± 5.8 | 93.5 ± 46 | 142.4 ± 1.3
23 | COc1ccc(CC2c3cc(OC)c(OC)cc3CC[N+]2(C)CCC(=O)OCCCCCOC(=O)CC[N+]2(C)CCc3cc(OC)c(OC)cc3C2Cc2ccc(OC)c(OC)c2)cc1OC.O=S(=O)([O-])c1ccccc1.O=S(=O)([O-])c1ccccc1 (configuration not stated) [Atracurium Besylate] | 187 ± 100 | 110 | 87.1 ± 58 | 81 | 80.1 ± 19 | 145 | 126 ± 2.7 | 71.5 ± 12 | 97.1 ± 7
24 | O=c1ccc2ccc(OCCCCN3CCN(c4cccc5sccc45)CC3)cc2[nH]1 [Brexpiprazole] | 136 ± 21 | 106 | 85.7 ± 10 | 102 | 123 ± 5.6 | 162 | 78.3 ± 6.2 | 115 ± 9.1 | 112 ± 8.2
25 | COc1cc2c(cc1OC)CC(=O)N(CCCN(C)CC1Cc3cc(OC)c(OC)cc31)CC2.Cl (configuration not stated) [Ivabradine HCl] | 105 ± 7.9 | 121 | 100 ± 19 | 114 | 99.3 ± 3.9 | 97.9 | 85.7 ± 11 | 93.2 ± 17 | 123 ± 5.3
26 | OCC(O)CN1CCN(c2ccccc2)CC1 (configuration not stated) [Dropropizine] | 97.2 ± 14 | 129 | 89.7 ± 11 | 90.3 | 66 ± 10 | 94.3 | 98.7 ± 2.5 | 99.3 ± 20 | 101.7 ± 0.4
27 | C[N+]1(C)C2CCC1CC(OC(=O)C(O)c1ccccc1)C2.[Br-] (configuration not stated) [Homatropine Methylbromide] | 96.2 ± 1.2 | 97.6 | 89.8 ± 18 | 85.9 | 105 ± 5 | 114 | 104 ± 1.8 | 112 ± 8 | 50.8 ± 2.7
28 | O=S(=O)([O-])CCSSCCS(=O)(=O)[O-].[Na+].[Na+] [Dimesna] | 111 ± 23 | 150 | 97 ± 6.5 | 103 | 122 ± 15 | 124 | 111 ± 8.6 | 128 ± 9.9 | 125 ± 12
29 | Cc1cc(=O)[nH]c(=S)[nH]1 [Methylthiouracil] | 97.2 ± 29 | 119 | 94.7 ± 16 | 93.8 | 119 ± 2.5 | 115 | 92.7 ± 7.9 | 80.6 ± 8.1 | 139 ± 5.5
30 | Cc1ccc(O)c(C(CCN(C(C)C)C(C)C)c2ccccc2)c1.O=C(O)C(O)C(O)C(=O)O (configuration not stated) [Tolterodine tartrate] | 113 ± 38 | 101 | 96.8 ± 7.1 | 93.6 | 97.1 ± 18 | 133 | 60.5 ± 8.9 | 91.5 ± 2.5 | 92.5 ± 1.7
31 | CC(Cn1cnc2c(N)ncnc21)OCP(=O)(O)O (configuration not stated) [Tenofovir] | 89.1 ± 9.4 | 123 | 103 ± 15 | 106 | 112 ± 11 | 116 | 90.6 ± 6.9 | 99.3 ± 14 | 121.3 ± 1.2
32 | CC(=O)O.NC(N)=NN=Cc1c(Cl)cccc1Cl [Guanabenz Acetate] | 134 ± 24 | 122 | 83.5 ± 5.4 | 108 | 101 ± 12 | 158 | 76.9 ± 2.8 | 109 ± 16 | 110 ± 20
33 | O=C1CCCC(=O)C1C(=O)c1ccc(C(F)(F)F)cc1[N+](=O)[O-] [Nitisinone] | 105 ± 31 | 110 | 93.2 ± 5.5 | 87.8 | 109 ± 25 | 137 | 103 ± 10 | 79.6 ± 4.9 | 149 ± 19
34 | CCC(C)(C)c1ccc(CC(C)CN2CC(C)OC(C)C2)cc1.Cl (configuration not stated) [Amorolfine HCl] | 66.7 ± 39 | 129 | 88.4 ± 9.1 | 83.8 | 119 ± 36 | 119 | 58.3 ± 5.5 | 64.5 ± 32 | 166 ± 9.2
35 | CC(C)NCC(O)COc1ccc(CCOCC2CC2)cc1.Cl (configuration not stated) [Levobetaxolol HCl] | 125 ± 30 | 104 | 112 ± 18 | 105 | 145 ± 15 | 127 | 109 ± 18 | 96.8 ± 13 | 114 ± 14
36 | CC(=O)N=c1sc(S(N)(=O)=O)nn1C [Methazolamide] | 103 ± 7.7 | 114 | 92.5 ± 21 | 119 | 119 ± 9.3 | 122 | 93.9 ± 16 | 94.6 ± 3.6 | 97.7 ± 1.2
37 | c1coc(CNc2ncnc3nc[nH]c23)c1 [Kinetin] | 109 ± 4.5 | 123 | 103 ± 12 | 100 | 120 ± 7.4 | 86.8 | 102 ± 20 | 93.7 ± 4 | 121 ± 4.5
38 | CCCC(CCC)C(=O)O [Valproic acid] | 102 ± 13 | 121 | 133 ± 28 | 103 | 143 ± 3.3 | 106 | 95.8 ± 6.9 | 95.6 ± 7.5 | 83.36 ± 0.16
